Drawing on PubChem BioAssay (EPA / NIEHS), this text covers outcome and AC50 for ten compounds.

Where “and” joins values, the source holds several entries; their conditions need not be identical. Equal values may be shown once. More than one record can exist for a structure, and the calls need not agree. Calls of active or inactive are those of the source. The calls were made as follows: active = hit-call score of the fitted dose curve at least 0.9, where 1 is the maximum; inactive = score below 0.9.

The first assay is described as follows: CCTE_Shafer_MEA_dev_inter_network_spike_interval_mean: CCTE's Neural Network Formation Assay for Mean Inter-network Spike Interval, Shafer Lab (AID 2284047).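 As to AC50: potency for a decrease in mean inter-network spike interval below DMSO.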 Put shortly: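 Primary rat cortical neurons on 16-electrode MEA wells, exposed from plating day 0 through DIV 12, compound renewed at DIV 5 and 9 media changes. Mean interval between network-spike peaks recorded DIV 5, 7, 9, 12; collapsed as trapezoidal AUC, fitted downward versus DMSO.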
Take `CN1CCC[C@H]1c1cccnc1`: the outcome was inactive.

Turning to `c1ccc2c(c1)Cc1ccccc1-2`, the compound was called inactive.

The AC50 is the concentration at which the activity in the assay is half-maximal. On to `CC1=C(/C=C/C(C)=C/C=C/C(C)=C/C(=O)O)C(C)(C)CCC1`, for which the half-maximal activity concentration (AC50) was 0.319 µM (active).

For `OCCC(F)(F)C(F)(F)C(F)(F)C(F)(F)C(F)(F)C(F)(F)F`, the outcome was inactive.

For `c1ccc2cc3c(ccc4ccccc43)cc2c1`, the call was inactive.

Regarding `c1ccc2c(c1)ccc1ccccc12`, the outcome was inactive.

On to `CC(O)CO` (stereo unspecified), for which the compound was called inactive.

With `CC#C[C@]1(O)CC[C@H]2[C@@H]3CCC4=CC(=O)CCC4=C3[C@@H](c3ccc(N(C)C)cc3)C[C@@]21C`, the compound was called inactive.

In the case of `C=C(C)C(=O)OCCC(F)(F)C(F)(F)C(F)(F)C(F)(F)C(F)(F)C(F)(F)F`, the compound was classed as inactive.

Take `OCCC(F)(F)C(F)(F)C(F)(F)C(F)(F)C(F)(F)C(F)(F)C(F)(F)C(F)(F)F`: the compound was called inactive.

The nature of the next assay: CCTE_Shafer_MEA_dev_spike_duration_mean: CCTE's Neural Network Formation Assay for Mean Spike Duration, Shafer Lab (AID 2284051).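 Also: mean network spike duration pooled as area under curve over DIV 5 to 12 recordings.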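 As to AC50: potency for a decrease in mean network spike duration versus DMSO.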 Put shortly: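 Primary rat cortical neurons on 16-electrode MEA wells (PEI-coated, laminin in plating drop), exposed from plating through DIV 12 with compound renewed at DIV 5 and 9. Mean network-spike duration recorded DIV 5, 7, 9, 12; trapezoidal AUC across days, DMSO baseline.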
With `CN1CCC[C@H]1c1cccnc1`, the result was inactive.

Consider `c1ccc2c(c1)Cc1ccccc1-2`, for which the call was inactive.

With `CC1=C(/C=C/C(C)=C/C=C/C(C)=C/C(=O)O)C(C)(C)CCC1`, the AC50 is 10.1 µM (active).

Take `OCCC(F)(F)C(F)(F)C(F)(F)C(F)(F)C(F)(F)C(F)(F)F`: the result was inactive.

For `c1ccc2cc3c(ccc4ccccc43)cc2c1`, the result was inactive.

In the case of `c1ccc2c(c1)ccc1ccccc12`, the compound was classed as inactive.

Turning to `CC(O)CO` (stereo unspecified), the compound was called inactive.

In the case of `CC#C[C@]1(O)CC[C@H]2[C@@H]3CCC4=CC(=O)CCC4=C3[C@@H](c3ccc(N(C)C)cc3)C[C@@]21C`, the concentration at half-maximal activity (AC50) is 4.55 µM (active) and 21.8 µM (active).

`C=C(C)C(=O)OCCC(F)(F)C(F)(F)C(F)(F)C(F)(F)C(F)(F)C(F)(F)F`: the compound was called inactive.

Consider `OCCC(F)(F)C(F)(F)C(F)(F)C(F)(F)C(F)(F)C(F)(F)C(F)(F)C(F)(F)F`, for which the call was inactive.

Another assay is described as follows: CCTE_Shafer_MEA_dev_network_spike_duration_std: CCTE's Neural Network Formation Assay for Standard Deviation of Network Spike Duration, Shafer Lab (AID 2284052).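 Also: area under curve of spike duration SD across recording days 5 to 12; hits are decreases in network spike duration SD versus DMSO vehicle.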 Put shortly: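 Primary rat cortical neurons on PEI-coated 16-electrode MEA wells, exposed from plating day 0 through day 12 with compound renewed at DIV 5 and 9. Network spike duration SD recorded on days 5, 7, 9, 12, collapsed as trapezoidal AUC; loss-of-signal fit versus DMSO.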
On to `CN1CCC[C@H]1c1cccnc1`, for which the result was inactive.

`c1ccc2c(c1)Cc1ccccc1-2`: the result was inactive.

`CC1=C(/C=C/C(C)=C/C=C/C(C)=C/C(=O)O)C(C)(C)CCC1`: the AC50 is 2.98 µM (active).

Take `OCCC(F)(F)C(F)(F)C(F)(F)C(F)(F)C(F)(F)C(F)(F)F`: the outcome was inactive.

On to `c1ccc2cc3c(ccc4ccccc43)cc2c1`, for which the result was inactive.

Take `c1ccc2c(c1)ccc1ccccc12`: the compound was classed as inactive.

Regarding `CC(O)CO` (stereo unspecified), the compound was called inactive.

In the case of `CC#C[C@]1(O)CC[C@H]2[C@@H]3CCC4=CC(=O)CCC4=C3[C@@H](c3ccc(N(C)C)cc3)C[C@@]21C`, the concentration at half-maximal activity (AC50) is 8.66 µM (active) and the compound was classed as inactive.

For the compound `C=C(C)C(=O)OCCC(F)(F)C(F)(F)C(F)(F)C(F)(F)C(F)(F)C(F)(F)F`, the compound was classed as inactive.

On to `OCCC(F)(F)C(F)(F)C(F)(F)C(F)(F)C(F)(F)C(F)(F)C(F)(F)C(F)(F)F`, for which the compound was called inactive.
